Results filed as inconclusive are left out. Calls of active or inactive are those of the source. Calls follow the shape of the dose curve; as a rule, active = well fitted cell-killing curve with a large enough effect; inconclusive = small, poorly fitted or top-dose-only effect; inactive = flat fitted curve, though single readings scatter.
% is scaled to controls: 0 for no effect and ±100 for the full control effect; potency is read from the fitted curve at half-maximal effect.

The test can be described thus: DAPI mCherry counterscreen qHTS for Zika virus inhibitors. Also: nearly all actives have a fitted effect of over 55% in size. Conditions: Vero cells, DAPI nuclear count cytotoxicity, imaging 48-72 h; series mostly up to 32.6 µM. The source says: Assay Submitters (PI): Avindra Nath, Ph.D., National Institute of Neurological Disorders and Stroke (NINDS), Bethesda, MD Radhakrishnan Padmanabhan, Ph.D., Georgetown University (GU), Washington D.C. Zika Virus causes congenital defects, including microcephaly and is associated with Guillain-Barre syndrome, eningoencephalitis and myelitis in infected adult. […] Using a target-based approach, we hope to establish a screening paradigm to uncover novel, cell-active NS2B-NS3 protease (Zika Virus) specific inhibitors from NCATS' collection of small molecules using qHTS. […] Four assay panel was created to identify potential Zika Virus inhibitors. Namely, (1) GU unlinked NS2B-NS3 AMC tagged protease qHTS, (2) GU unlinked NS2B-NS3 Rhodamine tagged protease qHTS, (3) NINDS linked NS2B-NS3 AMC tagged protease qHTS, (4) NINDS linked NS2B-NS3 Rhodamine tagged protease qHTS. Active compounds were re-acquired and re-screened to confirm inhibition. Inhibitors were further screened against various confirmatory and counterscreens in dose response format. […] A DAPI (mCherry counterscreen) which determine Vero cell cytotoxicity was used to exclude false positive compounds. […] Early Translation Branch (ETB) National Center for Advancing Translational Sciences (NCATS), Rockville, MD National Institute of Health (NIH), Bethesda, Maryland
384 well ZIKV-mCherry & mCherry DAPI counterscreen: We have developed a new orthogonal imaging assay in 384-well plate format, which uses recombinant virus ZIKV-mCherry in Vero cells. Briefly, 30 microL of Vero cells derived from a green monkey cell line, were dispensed by Multidrop Dispenser into a clear solid bottom black 384 well plate (ultracarrier, Perkin Elmer LifeSciences) at a concentration of 5,000 cells per well. The plate was incubated overnight in a CO2 incubator at 37 degrees C. Compounds were delivered as a 126 nL DMSO solution by Kalypsys pintool transfer. Following compound transfer, 10 microL of ZIKV-mCherry was added at an MOI of 1 and incubated in a CO2 incubator for 48-72 hrs at 37 degrees C. After sufficient incubation of infected cells in test plates, 8 microL of 32% PFA was dispensed into assay plates to fix cells and incubated for 20 min at room temperature. Plates were washed 3 times with PBS using BioTek EL406 microplate washer/dispenser. After washing, 30 microL of PBS with 0.01% TX-100 containing Hoechst dye was dispensed into the each well of the plates for nuclear staining. 384-well plates were imaged on an automated, widefield high content imager (INCell 2200, GE Healthcare) using a 10x/0.45 NA lens and standard DAPI (nuclear stain) and mCherry (cy5) excitation and emission filters. The TIFFs were quantitated using the canned Multi Target Analysis protocol (GE Investigator Workstation software v3.7.2). Briefly, nuclei from the DAPI channel were identified using top hat segmentation and a sensitivity setting of 96 and minimum size area of 35 microm2. A recombinant Zika viral infection was monitored in the Cy5 channel (cells) using a 2 microm collar dilation from the nuclear bitmap. mCherry objects with an average nuclear RFU intensity above 450 (3 stdev above mean negative control wells) were considered "mcherry positive" and data was analyzed by percent infection rate.
Regarding `O=C(O)C(=O)c1cn(Cc2ccccc2)c2ccc(-c3ccc(OC(F)(F)F)cc3)cc12`, the Potency was 28.2 µM (active).

Consider `O=C(Nc1ccc(Br)cc1)c1cc(Br)cc(Br)c1O`, for which the Potency is 8.91 µM (active).

Turning to `O=c1c(C2CC(c3ccc(-c4ccc(Br)cc4)cc3)Cc3ccccc32)c(O)sc2ccccc12` (stereo not drawn), the Potency was 8.91 µM (active).

As to `O=C1C(I)=CC(=C(c2cc(I)c(O)c(I)c2)c2ccccc2C(=O)O)C=C1I`, the Potency was 25.1 µM (active).

Regarding `O=c1c(O)c(-c2ccc(O)c(O)c2)oc2c(O)c(O)cc(O)c12`, the Potency entry is “inactive”.

Turning to `CC1=C(O)C(=O)C=C2C1=CC=C1[C@@]2(C)CC[C@@]2(C)[C@@H]3C[C@](C)(C(=O)O)CC[C@]3(C)CC[C@]12C`, the Potency was 1.12 µM (active).

As for `O=C(O)c1cc(Oc2ccc(C(F)(F)F)cc2Cl)ccc1[N+](=O)[O-]`, the Potency result is “inactive”.

For `CCCCCOc1cc2c(cc1-c1cc(/C=C/C(=O)O)ccc1O)C(C)(C)CCC2(C)C`, the Potency is 15.8 µM (active).

In the case of `CC(=O)c1c(O)c(C)c(O)c(Cc2c(O)c3c(c(C(=O)/C=C/c4ccccc4)c2O)OC(C)(C)C=C3)c1O`, the Potency is 14.1 µM (active).

For `CC(C)=CCC[C@]1(C)C=Cc2c(O)c3c(c(CC=C(C)C)c2O1)O[C@]12C(=C[C@@H]4CC1C(C)(C)O[C@@]2(C/C=C(/C)C(=O)O)C4=O)C3=O`, the Potency is 1.12 µM [infected with Zika reporter virus, MOI 1] (active).

`CN(C)[C@@H]1C(=O)C(C(N)=O)=C(O)[C@@]2(O)C(=O)C3=C(O)c4c(O)cccc4[C@@](C)(O)[C@H]3[C@H](O)[C@@H]12`: the Potency result was “inactive”.

With `O=c1oc2ccccc2c(O)c1C(CC(O)c1ccc(-c2ccc(Br)cc2)cc1)c1ccccc1` (stereo not drawn), the Potency was 15.8 µM (active).

As to `Cc1cc(SCc2sc(-c3ccc(C(F)(F)F)c(F)c3)nc2C)ccc1OCC(=O)O`, the Potency is 14.1 µM (active).

As to `CC(C)=CCCC1(C)C=Cc2c(O)c3c(c(CC=C(C)C)c2O1)OC12C(=CC4CC1C(C)(C)OC2(C/C=C(/C)C(=O)O)C4O)C3=O` (stereo not drawn), the Potency is 3.16 µM (active).

In the case of `CNc1ccc2oc(C[C@@H]3OC4(CC[C@@H]3C)O[C@H]([C@@H](C)C(=O)c3ccc[nH]3)[C@H](C)C[C@H]4C)nc2c1C(=O)O` (stereo partly drawn), the Potency was 1 µM (active).

In the case of `O=C1OC(c2ccc(O)c(S(=O)(=O)O)c2)(c2ccc(O)c(S(=O)(=O)O)c2)c2c(Br)c(Br)c(Br)c(Br)c21`, the Potency entry was “inactive”.

For `N[C@@H](Cc1ccc(Oc2cc(I)c(O)c(I)c2)c(I)c1)C(=O)O`, the Potency entry was “inactive”.

For the compound `C[C@H]1[C@H]2Cc3ccc(O)cc3[C@]1(C)CCN2CCc1ccccc1`, the Potency is 22.4 µM (active).

These data come from PubChem BioAssay AID1347156 (National Center for Advancing Translational Sciences (NCATS), 2019).
